Source: PubChem BioAssay (NCATS)
Where “and” joins values, the source holds several entries; their conditions need not be identical. Equal values may be shown once. Records with an inconclusive call do not appear. A structure can be active in one record and inactive in another. Calls of active or inactive are those of the source. Unless noted, the call rests on the fitted dose curve; in most records, active means well fitted curve in the direction sought with a large enough effect; inconclusive means small, poorly fitted or top-dose-only effect, or another doubt; inactive means no such curve, though single readings can be large; an effect the other way counts as inactive or inconclusive.

Experiments:
[1] = qHTS assay for measurement of the activity of small molecule inhibitors on Zika virus induced Caspase-3 activity in human astrocytoma cells (AID 1224859);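 further: plate controls were ZIKV-infected untreated cells for no effect and uninfected cells for full effect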
Summary of the method: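 Human SNB-19 astrocytoma cells in RPMI 1640 with 10% FBS receive compound one hour ahead of Zika virus at 2 FFU/cell. After 6 h infection, caspase-3/7 activity is detected by Caspase-Glo luminescence.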

[2] = qHTS assay to identify small molecule inhibitors of chordoma cells - UCH-2 (AID 1259356); further: potency means the concentration at half of the fitted maximal effect
[3] = Natriuretic polypeptide receptor (hNpr1) antagonism - Pilot counterscreen GloSensor control cell line (AID 1347045; calls by dose curve; further: potency means the concentration at half of the fitted maximal effect)
Summary of the method: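 HEK293 cells carrying the GloSensor cGMP sensor (GIP/pGS-40F) were loaded with 2% GloSensor reagent for 2 h, exposed to compounds for 30 min, and then stimulated with 50 uM sodium nitroprusside for 20 min at room temperature.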

[4] = biological target: Atrial natriuretic peptide receptor 1 (Homo sapiens) (UniProt P16066); assay: Natriuretic polypeptide receptor (hNpr1) antagonism - Pilot screen (AID 1347049; calls by dose curve;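 further: agonist-evoked cGMP luminescence read 20 min after hNppA addition; on the % scale 0 is the no-effect control and ±100 the full control effect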)
Summary of the method: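 HEK293 cells co-expressing hNpr1 and the GloSensor pGS-40F cGMP luciferase sensor were preloaded with 2% GloSensor reagent for 2 h. Compounds were added for 30 min at room temperature, then cells were stimulated with 0.1 nM hNppA for 20 min before luminescence readout.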

[5] = qHTS Assay for Identifying Gametocytocidal Compounds (AID 743244); further: potency means the concentration at half of the fitted maximal effect;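 on max response: on the % scale 0 is the no-effect control and ±100 the full control effect; actives lower the fluorescent signal which means gametocytes are killed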; conditions: P. falciparum 3D7 stage III-V gametocytes, alamarBlue, 72 h; max response: stronger effect = lower value
Summary of the method: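 Compounds are pinned into medium, gametocytes (stage III–V, 3D7, 20,000 cells/well) added, and plates held 72 h at 37 °C in 5% CO2. AlamarBlue follows for 24 h before fluorescence reading.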

[6] = qHTS assay for cell viability of HEK293 cells (AID 743288); conditions: ATP luminescence (CellTiter-Glo), 18 h; max response: stronger effect = lower value; further: on the % scale 0 is the no-effect control and ±100 the full control effect; nearly all actives have a fitted effect of over 50% in size
Summary of the method: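 Parental HEK293 cells, 2,000 per well, preincubated at least 5 h at 37 C, then exposed to compounds in DMSO for 18 h at 37 C. Viability by CellTiter-Glo ATP luminescence after 30 min at room temperature.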

[7] = P-glycoprotein substrates identified in KB-8-5-11 adenocarcinoma cell line, qHTS therapeutic library screen (AID 1346987); further: nearly all actives have a fitted effect of over 65% in size; further: potency means the concentration at half of the fitted maximal effect
Summary of the method: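 KB-8-5-11: colchicine-selected sub-line of KB-3-1 over-expressing P-gp; assay medium lacked colchicine. 72 h drug exposure at 37 degree C, CellTiter-Glo.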

[8] = qHTS assay to identify small molecule inhibitors of chordoma cells - UCH-1 (AID 1259355); further: on the % scale 0 is the no-effect control and ±100 the full control effect; nearly all actives have a fitted effect of over 55% in size
Summary of the method: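 Luminescent ATP read-out (CellTiter-Glo, 30min at room temperature) measured viability of UCH-1 cells exposed for 48hr to test drugs at 15 concentrations, co-dosed with a five-agent combination of auranofin, camptothecin, doxorubicin, rubitecan and topotecan.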

[9] = qHTS profiling of the MIPE4 collection as inhibitors of Plasmodium falciparum (3D7) proliferation (AID 743344; call rule not given here;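 further: scaled between DMSO vehicle wells and 0.29 µM artemisinin as full inhibition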); conditions: P. falciparum 3D7 in erythrocytes, SYBR Green DNA fluorescence, 72 h; at 28.5 µM (top of the series)
Summary of the method: (§1)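 Erythrocytes infected with P. falciparum (0.3% parasitemia, 2.5% hematocrit) incubated with compounds 72 h at 37 C, 5% CO2. Lysis with saponin/Triton buffer containing SYBR Green I, overnight at room temperature in the dark; DNA fluorescence (485/535 nm) normalised to 0.29 uM artemisinin and DMSO.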

[10] = qHTS profiling of the MIPE4 collection as inhibitors of Plasmodium falciparum (DD2) proliferation (AID 743345; call rule not given here); conditions: P. falciparum Dd2 in erythrocytes, SYBR Green DNA, 72 h; at 28.5 µM (top of the series)
Summary of the method: as §1

[11] = qHTS profiling of the MIPE4 collection as inhibitors of Plasmodium falciparum (DD2) proliferation (Rep 2) (AID 743346; call rule not given here); conditions: P. falciparum Dd2 in erythrocytes, SYBR Green DNA, 72 h; at 28.5 µM (top of the series)
Summary of the method: as §1

[12] = qHTS profiling of the MIPE4 collection as inhibitors of Plasmodium falciparum (HB3) proliferation (AID 743347; call rule not given here;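 further: plate controls were DMSO vehicle wells for no effect and artemisinin wells for full effect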); conditions: P. falciparum HB3 in erythrocytes, SYBR Green DNA, 72 h; at 28.5 µM (top of the series)
Summary of the method: as §1

[13] = qHTS profiling for inhibitors of Plasmodium falciparum (3D7) proliferation (AID 743322);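 further: infected erythrocytes exposed to compound for 72 h before lysis; 100% = DMSO vehicle wells and 0% = 0.29 µM artemisinin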; conditions: P. falciparum 3D7 proliferation; at 28.7 µM (top of the series) unless noted
Summary of the method: as §1

[14] = qHTS profiling for inhibitors of Plasmodium falciparum (DD2) proliferation (AID 743323; call rule not given here); conditions: lower = more inhibition; at 28.7 µM (top of the series) unless noted
Summary of the method: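 Parasite DNA quantified by SYBR Green fluorescence (ex 485, em 535 nm) after saponin/Triton lysis and overnight dark incubation. Cultures: 0.3% parasitemia, 2.5% hematocrit, 72 h, 37 C; data scaled between DMSO and 0.29 uM artemisinin.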

[15] = qHTS profiling for inhibitors of Plasmodium falciparum (HB3) proliferation (AID 743324); conditions: Plasmodium falciparum HB3 blood-stage proliferation; at 28.7 µM (top of the series);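 further: 100% = DMSO vehicle wells and 0% = artemisinin-treated control wells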
Summary of the method: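 P. falciparum HB3 grown in erythrocytes (0.3% parasitemia, 2.5% hematocrit final) with compound for 72 h at 37 C, 5% CO2. Parasite DNA detected by SYBR Green after saponin/triton lysis overnight; normalized to 0.29 uM artemisinin and DMSO.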

Sequence of Atrial natriuretic peptide receptor 1 (Homo sapiens) (P16066 whole entry, looked up): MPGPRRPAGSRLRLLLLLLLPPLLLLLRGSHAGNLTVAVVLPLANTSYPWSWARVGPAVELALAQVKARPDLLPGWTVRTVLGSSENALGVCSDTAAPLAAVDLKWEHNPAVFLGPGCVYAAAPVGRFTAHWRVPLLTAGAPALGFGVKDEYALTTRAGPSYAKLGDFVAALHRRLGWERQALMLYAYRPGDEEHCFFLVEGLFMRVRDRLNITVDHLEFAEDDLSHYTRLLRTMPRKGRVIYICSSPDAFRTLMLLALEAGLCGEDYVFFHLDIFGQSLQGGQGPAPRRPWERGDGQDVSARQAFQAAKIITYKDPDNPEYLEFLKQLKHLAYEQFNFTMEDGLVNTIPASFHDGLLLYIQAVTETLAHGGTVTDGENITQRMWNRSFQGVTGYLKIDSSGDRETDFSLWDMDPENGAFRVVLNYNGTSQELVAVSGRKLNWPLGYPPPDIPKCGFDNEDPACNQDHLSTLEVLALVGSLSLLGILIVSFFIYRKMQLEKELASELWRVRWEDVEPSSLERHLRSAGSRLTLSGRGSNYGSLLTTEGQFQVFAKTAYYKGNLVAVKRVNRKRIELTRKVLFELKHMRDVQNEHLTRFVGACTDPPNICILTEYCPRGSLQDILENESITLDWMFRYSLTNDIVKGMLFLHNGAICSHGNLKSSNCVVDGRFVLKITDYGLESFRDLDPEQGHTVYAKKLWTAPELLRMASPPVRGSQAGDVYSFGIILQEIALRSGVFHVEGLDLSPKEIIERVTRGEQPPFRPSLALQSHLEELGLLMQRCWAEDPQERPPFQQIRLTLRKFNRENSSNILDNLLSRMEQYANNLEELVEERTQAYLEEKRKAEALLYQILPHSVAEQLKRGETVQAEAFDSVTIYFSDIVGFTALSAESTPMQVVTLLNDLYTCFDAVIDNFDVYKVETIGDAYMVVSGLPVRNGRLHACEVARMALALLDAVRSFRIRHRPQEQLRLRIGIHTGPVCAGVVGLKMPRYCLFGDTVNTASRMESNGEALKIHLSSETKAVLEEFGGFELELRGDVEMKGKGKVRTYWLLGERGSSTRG

CN(C)CCCN1c2ccccc2Sc2ccccc21
inactive: outcome [1] | Potency [2] | Potency [3] | Potency [4]

NC(=Nc1ccccc1)Nc1ccccc1
inactive: max response [5] 5.26% and -9.95% | max response [6] -13.7% and -2.76% | outcome [1] | Potency [2] | Potency [7]

CCN(Cc1ccncc1)C(=O)C(CO)c1ccccc1 (stereo unspecified)
inactive: max response [5] 10.4% and 27% | outcome [1] | Potency [2] | Potency [7] | Potency [3]

C[C@H](CS)C(=O)N1CCC[C@H]1C(=O)O
inactive: max response [5] -9.05% and 12% | outcome [1] | Potency [2] | Potency [7] | Potency [3] | Potency [4]

CC(=O)Oc1cc(C(C)C)c(OCCN(C)C)cc1C
inactive: max response [5] 14.5% and 12.4% | outcome [1] | Potency [2] | Potency [7] | Potency [4]

CN(C(=O)CCCOc1ccc2[nH]c(=O)ccc2c1)C1CCCCC1
inactive: max response [5] -2.24% and 11% | outcome [1] | Potency [2] | Potency [3] | Potency [4]

COc1cc2c(cc1OC)-c1cc(=Nc3c(C)cc(C)cc3C)n(C)c(=O)n1CC2
active: Potency [7] 25.9 µM
inactive: max response [5] 25.2% | outcome [1] | Potency [2] | Potency [3] | Potency [4]

NC(N)=NC(=O)Cc1c(Cl)cccc1Cl
inactive: max response [5] 5.89% and 26.9% | outcome [1] | Potency [8] | Potency [2] | Potency [3] | Potency [4]

FC(F)(F)c1ccccc1-n1ccnc1
inactive: max response [5] 18.2% and -13.7% | outcome [1] | Potency [2] | Potency [7] | Potency [3]

C[C@@H](O)[C@H]1C(=O)N2C(C(=O)O)=C(SCCN=CN)C[C@H]12
inactive: max response [5] 3.85% and 8.18% | outcome [1] | Potency [8] | Potency [2] | Potency [7] | Potency [3]

CC(C)COCC(CN(Cc1ccccc1)c1ccccc1)N1CCCC1 (stereo unspecified)
active: Potency [5] 22.4 µM
inactive: max response [5] 9.9% | outcome [1] | Potency [8] | Potency [2] | Potency [3]
2.98%: growth, % of control [12]
7.8%: parasite growth remaining, % of DMSO control (lower = more inhibition) [10]
16%: parasite growth, % of control (lower = inhibition) [11]
5.43%: parasite growth, % of DMSO control [9]

CCc1cccc(N(C)C(N)=Nc2cccc3ccccc23)c1
inactive: max response [5] -2.27% and 4.9% | outcome [1] | Potency [2] | Potency [3] | Potency [4]

CN=C(NC#N)NCCSCc1nc[nH]c1C
inactive: max response [5] 2.14% and 13.4% | max response [6] -3.45% | outcome [1] | Potency [8] | Potency [2] | Potency [7] | Potency [3]

COc1cc(Cc2cnc(N)nc2N)cc(OC)c1OC
inactive: max response [5] 1.83% and 3.42% | max response [6] -2.08% | outcome [1] | Potency [8] | Potency [2] | Potency [7] | Potency [3] | Potency [4]

COCC(=O)O[C@]1(CCN(C)CCCc2nc3ccccc3[nH]2)CCc2cc(F)ccc2[C@@H]1C(C)C
inactive: outcome [1]
-0.639%: activity, percent of control [14]
active: Potency [5] 2.64 µM and 1.41 µM | Potency [2] 14.6 µM | Potency [7] 2.31 µM | Potency [3] 26.1 µM
-2.7%: remaining parasite growth % (stronger effect = lower value) [13]
-1.39%: remaining proliferation (% of control), lower = more inhibition [15]

COCCc1ccc(OCC(O)CNC(C)C)cc1 (stereo unspecified)
inactive: max response [5] -3.26% and -1.45% and -10.9% | outcome [1] | Potency [8] | Potency [2] | Potency [3]

CCC(=O)c1ccc2c(c1)N(CCCN(C)C)c1ccccc1S2
inactive: outcome [1] | Potency [8] | Potency [2] | Potency [3]

CC(C)(C)NCC(O)c1cc(O)cc(O)c1 (stereo unspecified)
inactive: max response [5] -9.6% and 12.9% | outcome [1] | Potency [8] | Potency [2] | Potency [7] | Potency [3]

CN(C)CC[C@@H](c1ccc(Br)cc1)c1ccccn1
inactive: max response [5] -2.43% and 14.2% | outcome [1] | Potency [2] | Potency [3] | Potency [4]

CCOC(=O)c1cnc2c(cnn2CC)c1NN=C(C)C
inactive: max response [5] 1.49% and 6.62% | outcome [1] | Potency [2] | Potency [3]

c1cnc(N2CCN(Cc3ccc4c(c3)OCO4)CC2)nc1
inactive: max response [5] 1.5% | outcome [1] | Potency [2] | Potency [3]

CN1C(=O)CC[C@H]1c1cccnc1
inactive: max response [5] 3.71% and 23.6% | outcome [1] | Potency [8] | Potency [2] | Potency [7] | Potency [3]

CCN(CC)CCNC(=O)c1ccc(NC(C)=O)cc1
inactive: max response [5] 11.5% and -3.43% | outcome [1] | Potency [8] | Potency [2] | Potency [7] | Potency [3]
